An excerpt weighted towards active compounds, which were near 6.8% of everything screened.
Pf Dd2 growth = inhibitors of Plasmodium falciparum Dd2 growth | P. falciparum Dd2 growth, SYBR Green, 72 h; hits give low values | activity change, % at 10 µM | 94,000 tested, 2.3% active; in the data active means activity change below about -80%
C diff HTS = blocks growth of Clostridium difficile; Clostridium difficile clinical isolate growth, OD600, 24 h; hits give low values; growth activity, negative = inhibition, % at 16 µg/mL (by protocol); 86,000 tested, 0.25% active;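 active means mean growth activity at or below -80% and every replicate also at or below -80%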
T cruzi growth-1 = blocks T. cruzi growth in NIH3T3 culture. inhibition, % at 8.34 µM. T. cruzi beta-gal in NIH3T3, GalScreen luminescence, 90 h. 77,000 tested, 5.9% active. AID 624255;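 active means mean inhibition above about 93%, with at least 55% of replicates each passing it, limit read from the data, passing the limit was not always enough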
T cruzi growth-2 = Trypanosoma cruzi proliferation inhibition. shares compounds with T cruzi growth-1. inhibition, % at 8.35 µM. 5,600 tested, 72% active. T. cruzi beta-gal in NIH3T3, GalScreen luminescence, 90 h;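 active means mean replicate inhibition above about 95% and at least 55% of replicates individually reaching it, limit read from the data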
T cruzi growth-3 = Trypanosoma cruzi proliferation inhibition; shares compounds with T cruzi growth-1; T. cruzi beta-gal in NIH3T3, GalScreen luminescence, 90 h; inhibition, % at 2.09 µM; 5,600 tested, 21% active;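 active means mean inhibition above about 95%, with at least 55% of replicates also reaching it, limit read from the data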
NIH3T3 tox = NIH/3T3 (mouse) viability loss; NIH/3T3 viability, CellTiter-Glo ATP luminescence, 90 h; 5,600 tested, 14% active; shares compounds with T cruzi growth-1; cytotoxicity (signal decrease), % at 8.35 µM;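 active means mean signal decrease across replicates above about 35% based on untreated-well scatter, with enough replicates individually passing, limit read from the data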
3T3 cytotox 2 = kills mouse NIH/3T3 fibroblasts. inhibition, % at 24.9 µM. shares compounds with T cruzi growth-1. NIH/3T3 viability, CellTiter-Glo ATP luminescence, 90 h. 5,600 tested, 56% active;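 active means mean loss of cell viability signal at or above a set limit, and enough replicates individually reaching it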
A number is an active result; i = inactive; ? = inconclusive; nt = no result shown.

SMILES	Pf Dd2 growth	C diff HTS	T cruzi growth-1	T cruzi growth-2	T cruzi growth-3	NIH3T3 tox	3T3 cytotox 2
C[C@@H]1CN([C@H](C)CO)S(=O)(=O)c2ccc(-c3ccccc3)cc2O[C@H]1CN(C)Cc1ccncc1	i	nt	i	nt	nt	nt	nt
COc1ccccc1C#Cc1ccc2c(c1)O[C@@H](CN(C)Cc1ccccc1)[C@@H](C)CN([C@H](C)CO)S2(=O)=O	i	i	122	107	113	i	i
CC(C)C#Cc1ccc([C@H]2[C@@H](CO)N3CCCCN(S(=O)(=O)Cc4ccccc4)C[C@H]23)cc1	i	i	103	105	i	58	105
COc1ccc(CN(C)C[C@H]2OCCCC[C@@H](C)Oc3ccc(NC(=O)Nc4ccc(F)cc4)cc3C(=O)N([C@H](C)CO)C[C@H]2C)cc1	i	i	i	nt	nt	nt	nt
CC(C)NC(=O)Nc1ccc2c(c1)C(=O)N([C@H](C)CO)C[C@H](C)[C@@H](CN(C)C(=O)Nc1ccc(F)cc1)OCCCC[C@H](C)O2	i	i	i	nt	nt	nt	nt
C[C@H](CO)N1C[C@H](C)[C@H](CN(C)C(=O)C2CCC2)Oc2ncc(-c3cccc(C#N)c3)cc2C1=O	i	i	i	nt	nt	nt	nt
COc1cccc(S(=O)(=O)N2CCCCN3[C@H](C2)[C@@H](c2ccc(C#CCC(C)C)cc2)[C@@H]3CO)c1	i	i	i	nt	nt	nt	nt
Cc1cccc(S(=O)(=O)N2C[C@H](O)COC[C@H]3O[C@H](CC(=O)NCc4ccc5c(c4)OCO5)CC[C@@H]32)c1	i	nt	i	nt	nt	nt	nt
COc1ccc(C#Cc2ccc([C@H]3[C@@H](CO)N4CCCCN(C(=O)Nc5ccccc5F)C[C@@H]34)cc2)cc1	i	i	140	?	114	?	40
C[C@@H]1CN([C@H](C)CO)C(=O)c2cc(NS(=O)(=O)c3cccs3)ccc2O[C@@H](C)CCCCO[C@H]1CN(C)S(=O)(=O)c1ccccc1	i	i	nt	nt	nt	nt	nt
C[C@@H]1CN([C@@H](C)CO)S(=O)(=O)c2ccc(-c3cccc(C#N)c3)cc2O[C@@H]1CN(C)C(=O)Nc1ccccc1F	i	i	110	97	i	48	68
O=C(C[C@H]1CC[C@H]2[C@@H](COC[C@H](O)CN2C(=O)c2ccccc2F)O1)NCc1ccc(-c2ccccc2)cc1	i	i	nt	nt	nt	nt	nt
CCNC(=O)C[C@H]1CC[C@@H]2[C@H](COc3ccc(NC(=O)Nc4ccc(C)cc4)cc3C(=O)N2C)O1	i	i	i	nt	nt	nt	nt
CC(=O)N(C)C[C@@H]1Oc2cc(-c3ccccc3)ccc2S(=O)(=O)N([C@@H](C)CO)C[C@H]1C	i	i	i	nt	nt	nt	nt
Cc1noc(C)c1S(=O)(=O)N(C)C[C@H]1OCCCC[C@H](C)Oc2ccc(NC(=O)Nc3cccc4ccccc34)cc2C(=O)N([C@H](C)CO)C[C@@H]1C	i	i	116	101	i	i	35
CCCc1cn(CC[C@H]2CC[C@H](NC(=O)C3CCCC3)[C@H](CO)O2)nn1	i	i	nt	nt	nt	nt	nt
C[C@@H]1CN([C@@H](C)CO)C(=O)Cc2cc(NC(=O)Cc3cn(C)c4ccccc34)ccc2O[C@@H]1CN(C)S(=O)(=O)c1ccc(F)cc1	i	i	i	nt	nt	nt	nt
C[C@H](CO)N1C[C@H](C)[C@@H](CN(C)Cc2ccccc2)Oc2cc(C#CC3CC3)ccc2S1(=O)=O	i	i	128	97	i	i	105
COc1ccc(CN(C)C[C@H]2Oc3ccc(NS(=O)(=O)c4c(C)noc4C)cc3CC(=O)N([C@@H](C)CO)C[C@H]2C)cc1	i	i	i	nt	nt	nt	nt
C[C@@H]1CCCCO[C@H](CN(C)S(=O)(=O)c2ccccc2)[C@H](C)CN([C@@H](C)CO)C(=O)c2cc(NS(=O)(=O)c3cccs3)ccc2O1	nt	i	?	102.8	i	i	i
C[C@@H]1CN([C@@H](C)CO)C(=O)c2cc(NC(=O)CCCN(C)C)ccc2O[C@@H](C)CCCCO[C@@H]1CN(C)Cc1ccc(C(F)(F)F)cc1	i	i	i	nt	nt	nt	nt
CO[C@H]1CN(C)C(=O)c2ccc(NC(=O)C3CC3)cc2OC[C@@H](C)N(C(=O)c2cccnc2)C[C@@H]1C	i	nt	108.6	i	i	i	i
COc1cccc(-c2ccc3c(c2)[C@@H]2[C@@H](CCN2C(=O)C2CC2)[C@H](CO)N3)c1	i	i	nt	nt	nt	nt	nt
COCC(=O)N1[C@@H](CO)[C@@H](c2ccccc2)C12CN(C(=O)c1ccccc1)C2	i	i	nt	nt	nt	nt	nt
COc1ccc2c3c(n(C)c2c1)[C@@H](CO)N(S(C)(=O)=O)CC31CCN(C(=O)Nc2cccc(F)c2)CC1	i	i	nt	nt	nt	nt	nt
SMILES	Pf Dd2 growth	C diff HTS	T cruzi growth-1	T cruzi growth-2	T cruzi growth-3	NIH3T3 tox	3T3 cytotox 2
C[C@@H]1CCCCO[C@@H](CN(C)C(=O)C2CCCCC2)[C@H](C)CN([C@H](C)CO)C(=O)c2cc(NS(=O)(=O)c3ccc(Cl)cc3)ccc2O1	i	i	?	110	i	i	100
COc1cccc(C#Cc2ccc([C@H]3[C@H](CO)N4C(=O)CN(C(=O)C5CC5)C[C@@H]34)cc2)c1	i	i	nt	nt	nt	nt	nt
C[C@@H]1CCCCO[C@@H](CN(C)C(=O)C2CCCCC2)[C@@H](C)CN([C@@H](C)CO)C(=O)c2cc(NS(=O)(=O)c3ccc(F)cc3)ccc2O1	i	i	i	nt	nt	nt	nt
CCCNC(=O)N1[C@H](CO)[C@H](c2ccccc2)[C@@H]1CNC(=O)c1ccccc1	i	i	i	nt	nt	nt	nt
CCN1[C@H](C(=O)NCCc2ccccc2)[C@@H](CO)[C@@H]2Cn3c(ccc(C4=CCCC4)c3=O)[C@@H]21	i	i	i	nt	nt	nt	nt
COCCNC(=O)C[C@H]1CC[C@@H]2[C@@H](COc3ccc(NC(=O)C4CCCC4)cc3C(=O)N2C)O1	i	i	i	nt	nt	nt	nt
CC(C)CC#Cc1cnc2c(c1)C(=O)N([C@H](C)CO)C[C@H](C)[C@H](CN(C)Cc1ccccc1F)O2	i	i	i	nt	nt	nt	nt
C[C@@H]1CN([C@H](C)CO)C(=O)c2cccc(NC(=O)Nc3ccc(F)cc3)c2O[C@H]1CN(C)Cc1ccc(Cl)c(Cl)c1	i	nt	i	nt	nt	nt	nt
O=C(Nc1ccc2c(c1)[C@@H]1C[C@@H](CC(=O)N3CCc4ccccc4C3)O[C@@H](CO)[C@@H]1O2)Nc1ccccc1F	i	i	nt	nt	nt	nt	nt
C[C@H](CO)N1C[C@H](C)[C@H](CN(C)C)Oc2cc(/C=C/c3ccccc3)ccc2S1(=O)=O	i	i	i	nt	nt	nt	nt
C[C@H](CO)N1C[C@H](C)[C@H](CN(C)C(=O)C2CCCCC2)Oc2cc(C3=CCCCC3)ccc2S1(=O)=O	i	i	115.6	102.0	i	i	106.6

Assay outcomes: PubChem, Broad Institute
